We go through nine compounds from PubChem BioAssay (Tox21).

Assay [1] is described as follows: qHTS assay to identify small molecule agonists of the RXR signaling pathway - cell viability counter screen (AID 1159529). Note: nearly all actives have a fitted effect of over 50% in size. Note: potency is the fitted concentration of half-maximal effect. Summed up:
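RXR-alpha-UAS-bla HEK 293T cells in medium with 2% charcoal-stripped FBS were pre-incubated 5 hr, then compound-treated 16 hr at 37 C. Viability was read by CellTiter-Glo luminescence in the same wells as the beta-lactamase assay, with tetraoctyl ammonium bromide as positive control.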
Background: In qHTS, concentration-response curves come from the screen itself.

Assay [2] is described as follows: qHTS assay to identify small molecule antagonists of the retinoid acid receptor (RAR) signaling pathway - cell viability counter screen (AID 1159551). Note: nearly all actives have a fitted effect of over 35% in size. The method in brief: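 Cytotoxicity counter screen: ATP content quantified by CellTiter-Glo luminescence in C3RL4 cells treated 6 hr at 37 C with compound and retinol (1 uM final). Cells plated at 1,000/well and cultured overnight before dosing.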

A short description of assay [3]: qHTS assay to identify small molecule antagonists of the retinoic acid receptor (RAR) signaling pathway (AID 1159552; note: nearly all actives have a fitted effect of over 50% in size; note: potency is the fitted concentration of half-maximal effect). Summed up: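 Retinol signaling pathway inhibitors screened in C3RL4 RARE-luciferase reporter cells seeded overnight at 37 C, then compounds added with 1 uM (final) retinol as pathway substrate. After 6 hr at 37 C, luciferase luminescence read after 30 min at room temperature.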

The nature of assay [4]: qHTS assay to identify small molecule agonists of the retinoic acid receptor (RAR) signaling pathway (AID 1159553). Note: potency is the fitted concentration of half-maximal effect. As to conditions: C3RL4 RARE luciferase reporter, agonist, 6 h; activation: at 73.3 µM (top of the series) unless noted. Summed up:
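Luminescence was measured 30 min after luciferase reagent addition at room temperature. Before that, C3RL4 reporter cells (1,000 per well, plated overnight) were treated with compound for 6 hr at 37 C and 5% CO2.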

Assay [5] can be described thus: qHTS assay to identify small molecule antagonists of the estrogen related receptor (ERR) signaling pathway from Tox21 library - cell viability counter screen (AID 1224834). Note: nearly all actives have a fitted effect of over 30% in size. Note: potency is the fitted concentration of half-maximal effect. The method in brief:
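CellTiter-Fluor fluorescence, read after 30 min at 37 C, measures viability of ERR cells. Cells plated at 2,000/well and incubated 6 h before pin-tool compound addition, then exposed 17.5 hours at 37 C.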

Assay [6] deals with Luciferin 4-monooxygenase (Photinus pyralis) (UniProt P08659). Put plainly: qHTS assay to identify small molecule inhibitors of firefly luciferase (AID 1224835). Note: nearly all actives have a fitted effect of over 25% in size. Note: potency is the fitted concentration of half-maximal effect. Summed up:
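Quantitative HTS format; KM concentrations of both substrates. Purified P. pyralis FLuc activity quantified from luminescence images.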

The nature of assay [7]: qHTS assay to identify small molecule agonists of the constitutive androstane receptor (CAR) signaling pathway - cell viability counter screen (AID 1224836). Note: nearly all actives have a fitted effect of over 45% in size. The method in brief: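 HepG2 cells stably carrying hCAR and a CYP2B6-2.2kb reporter; 15-concentration compounds plus PK11195 (final 0.75 uM), 23 hr at 37 C/5% CO2. Viability read by CellTiter-Fluor fluorescence.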
Assay [8] in a line: qHTS assay to identify small molecule antagonists of the constitutive androstane receptor (CAR) signaling pathway - cell viability counter screen (AID 1224837). Note: nearly all actives have a fitted effect of over 45% in size. Note: potency is the fitted concentration of half-maximal effect. The method in brief: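 Cytotoxicity counter-screen: CellTiter-Fluor fluorescence after 23 h compound exposure (15-point qHTS) in double-stable HepG2-CYP2B6-hCAR cells, with 50 nM CITCO added.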
Assay [9] concerns the target Nuclear receptor subfamily 1 group I member 3 (Homo sapiens) (UniProt Q14994). Put plainly: qHTS assay to identify small molecule antagonists of the constitutive androstane receptor (CAR) signaling pathway (AID 1224838).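 Note: HepG2 cells stably expressing hCAR with CYP2B6 luciferase reporter stimulated by CITCO; nearly all actives have a fitted effect of over 40% in size.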 Note: potency is the fitted concentration of half-maximal effect. Summed up:
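Antagonism measured as luciferase signal (ONE-Glo, 30 min, room temperature) in CAR-stimulated cells: HepG2-CYP2B6-hCAR double-stable line exposed 24 hr at 37 C to compound in a 15-point series plus 50 nM CITCO.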

Assay [10] shares this target. Put plainly: qHTS assay to identify small molecule agonists of the constitutive androstane receptor (CAR) signaling pathway (AID 1224839). Note: nearly all actives have a fitted effect of over 15% in size. Note: potency is the fitted concentration of half-maximal effect. Summed up:
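HepG2 cells stably co-transfected with hCAR and a CYP2B6-2.2kb luciferase reporter; compounds at 15 concentrations with 0.75 uM PK11195 present. After 24 hr at 37 C, luciferase read by ONE-Glo luminescence.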

The nature of assay [11]: qHTS assay to identify small molecule antagonists of the estrogen related receptor signaling pathway with the pleiotropic PPARgamma coactivator (PGC) from Tox21 10K library - cell viability counter screen (AID 1224840; active = well fitted cell-killing curve with a large enough effect in the repeat runs, not every such curve was filed as active; note: nearly all actives have a fitted effect of over 40% in size). The method in brief: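 Counter-screen for cytotoxicity: after 17.5 h compound exposure at 37 C, CellTiter-Fluor reagent added to PGC/ERR cells for 30 min and fluorescence read. Cells were seeded at 2,000 per well 6 h before dosing.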

A short description of assay [12]: qHTS assay to identify small molecule antagonists of the estrogen related receptor signaling pathway with the pleiotropic PPARgamma coactivator (PGC) from Tox21 10K library (AID 1224841; call rule not given here; note: actives are mostly falling curves and most rising ones were filed inactive; nearly all actives have a fitted effect of over 50% in size; note: potency is the fitted concentration of half-maximal effect). Summed up:
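Luminescence (One-Glo, 30 min at room temperature) after 18 h compound treatment at 37 C of PGC/ERR reporter cells plated at 2,000 cells/well and settled 6 h beforehand.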

Assay [13] concerns the target Thyrotropin receptor (Homo sapiens) (UniProt P16473). Put plainly: qHTS assay to identify small molecule agonists of the thyroid stimulating hormone receptor (TSHR) signaling pathway (AID 1224843; calls by dose curve; note: nearly all actives have a fitted effect of over 45% in size). The method in brief: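 Compounds are titrated over 15 concentrations, in triplicate, onto TSHR-HEK293 cells seeded at 800/well. Plates sit 30 min at room temperature before cAMP-d2 and anti-cAMP cryptate are added; signal is read after a further hour.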

Assay [14] can be described thus: qHTS assay to identify small molecule agonists of the estrogen related receptor signaling pathway with the pleiotropic PPARgamma coactivator (PGC) from Tox21 10K library (AID 1224842). Note: nearly all actives have a fitted effect of over 15% in size. Summed up: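 PGC/ERR reporter cells (NTP line) were seeded 2,000 per well, rested 6 h at 37 C/5% CO2, then pin-dosed with compounds in DMSO for 18 h at 37 C; luciferase read by One-Glo luminescence after 30 min at room temperature.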

The structures appear in SMILES notation. Several values for one entry are separate records, joined by “and”; a condition that tells them apart may be missing. Equal values may be shown once. Inconclusive results are not listed. A structure can be active in one record and inactive in another. Activity calls are given as the source filed them. Unless noted, calls come from the whole dose curve; as a rule, active = well fitted curve in the direction sought with a large enough effect in the repeat runs; inconclusive = weak or mixed curves; inactive = no such curve, though single readings can be large; an effect the other way counts as inactive or inconclusive.

Chain of Nuclear receptor subfamily 1 group I member 3 (Homo sapiens) (Q14994 whole entry, looked up): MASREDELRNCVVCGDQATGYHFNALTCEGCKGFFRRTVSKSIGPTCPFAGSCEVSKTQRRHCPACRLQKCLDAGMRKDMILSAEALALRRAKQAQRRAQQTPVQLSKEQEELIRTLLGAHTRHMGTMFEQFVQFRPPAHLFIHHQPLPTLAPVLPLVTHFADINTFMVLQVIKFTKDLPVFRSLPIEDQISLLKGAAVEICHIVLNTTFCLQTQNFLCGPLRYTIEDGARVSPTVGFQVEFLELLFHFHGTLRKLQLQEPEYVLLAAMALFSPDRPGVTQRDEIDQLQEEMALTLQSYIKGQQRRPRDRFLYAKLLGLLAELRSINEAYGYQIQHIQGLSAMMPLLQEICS
Chain of Thyrotropin receptor (Homo sapiens) (P16473 whole entry, looked up): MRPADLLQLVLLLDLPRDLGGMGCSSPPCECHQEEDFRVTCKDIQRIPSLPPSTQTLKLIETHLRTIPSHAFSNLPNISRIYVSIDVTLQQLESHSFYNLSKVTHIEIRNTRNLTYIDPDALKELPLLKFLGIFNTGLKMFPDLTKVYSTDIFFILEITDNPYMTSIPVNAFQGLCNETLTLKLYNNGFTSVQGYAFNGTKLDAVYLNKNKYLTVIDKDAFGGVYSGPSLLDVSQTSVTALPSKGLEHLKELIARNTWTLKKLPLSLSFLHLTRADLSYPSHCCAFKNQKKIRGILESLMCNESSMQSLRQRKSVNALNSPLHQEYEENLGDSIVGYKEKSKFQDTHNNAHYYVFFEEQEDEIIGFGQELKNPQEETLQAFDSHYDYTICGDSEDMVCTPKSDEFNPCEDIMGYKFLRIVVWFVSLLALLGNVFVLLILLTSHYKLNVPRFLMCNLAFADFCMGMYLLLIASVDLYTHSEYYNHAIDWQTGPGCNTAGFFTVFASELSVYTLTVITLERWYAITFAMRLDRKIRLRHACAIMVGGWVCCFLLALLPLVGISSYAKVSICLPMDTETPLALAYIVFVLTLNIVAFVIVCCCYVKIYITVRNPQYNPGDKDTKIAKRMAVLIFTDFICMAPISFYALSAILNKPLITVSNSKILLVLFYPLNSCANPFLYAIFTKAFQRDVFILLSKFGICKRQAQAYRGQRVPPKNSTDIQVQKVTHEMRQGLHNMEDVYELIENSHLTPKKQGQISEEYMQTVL
Chain of Luciferin 4-monooxygenase (Photinus pyralis) (P08659 whole entry, looked up): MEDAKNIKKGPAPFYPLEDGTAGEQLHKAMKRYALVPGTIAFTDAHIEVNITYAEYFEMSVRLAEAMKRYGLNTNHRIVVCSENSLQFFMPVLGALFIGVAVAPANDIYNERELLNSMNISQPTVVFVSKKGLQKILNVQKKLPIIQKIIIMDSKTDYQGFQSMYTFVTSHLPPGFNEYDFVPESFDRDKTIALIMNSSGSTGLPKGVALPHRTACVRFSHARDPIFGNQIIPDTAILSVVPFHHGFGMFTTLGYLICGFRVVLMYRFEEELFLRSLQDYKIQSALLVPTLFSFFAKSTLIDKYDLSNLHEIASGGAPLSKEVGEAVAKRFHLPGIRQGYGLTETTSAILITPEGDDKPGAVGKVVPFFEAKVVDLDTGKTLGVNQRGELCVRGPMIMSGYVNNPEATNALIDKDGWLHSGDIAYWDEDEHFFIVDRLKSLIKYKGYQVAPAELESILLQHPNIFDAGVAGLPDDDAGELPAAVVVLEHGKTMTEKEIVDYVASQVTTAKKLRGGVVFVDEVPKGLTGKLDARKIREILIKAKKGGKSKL

Take `O=[N+]([O-])/N=C1\NCCN1Cc1ccc(Cl)nc1`: the Potency result in [1], in assay [2], in assay [3], in [4], in assay [5] and in assay [6] was “inactive” in each case. Moreover, the Potency result in [7], in assay [8], in assay [9], in [10], in [11] and in assay [12] was “inactive” in each case. For the same compound, the Potency entry in [13] is “inactive”.

On to `C=CC(Cl)CCl` (stereo not given), for which the Potency result in [1], in assay [2], in [3], in assay [4], in assay [5] and in assay [6] was “inactive” each time. The Potency result in [7], in [8], in assay [9], in assay [10] and in assay [11] was “inactive” throughout.

With `[CH3][Sn]([Cl])([Cl])[Cl]`, the Potency result in assay [1], in assay [2], in assay [3], in [4], in [5] and in [6] was “inactive” in each case. The Potency entry in assay [7], in [8], in [9], in assay [10] and in [11] was “inactive” in each case.

Take `COP(=S)(OC)Oc1ccc(Sc2ccc(OP(=S)(OC)OC)cc2)cc1`: the Potency entry in assay [1], in assay [2], in [3], in [5], in assay [7] and in assay [8] was “inactive” each time. Besides, the Potency result in [9], in assay [11], in [12], in assay [14] and in assay [13] was “inactive” in each case. The Potency in assay [4] is 61.1 µM (active) and inactive; in assay [6], 31.7 µM (active) and inactive; in assay [10], 61.1 µM (active) and inactive.

With `CCCCCCCCCCCCCl`, the Potency entry in assay [1], in assay [2], in assay [3], in assay [4], in [5] and in assay [6] was “inactive” in each case. The Potency result in assay [7], in [8] and in [11] was “inactive” each time.

For `CC(C)(c1ccc(OCC2CO2)cc1)c1ccc(OCC2CO2)cc1` (stereo not given), the Potency in assay [1] was 49.6 µM (active) and inactive; in [12] it was 69.5 µM (active) and inactive. The Potency entry in assay [2], in assay [3], in assay [4], in [5], in assay [6] and in assay [7] was “inactive” throughout. For the same compound, the Potency entry in [8], in assay [9], in [10], in assay [11] and in assay [13] was “inactive” in each case.

As for `OC(c1ccc(Cl)cc1)(c1cncnc1)c1ccccc1Cl` (stereo not given), the Potency result in [1], in assay [2], in assay [4], in [7] and in [10] was “inactive” in each case. Besides, the Potency in [3] is 27.8 µM (active) and inactive; in [5] it was 27.8 µM (active) and 43.3 µM (active); in [6], 81.1 µM (active) and inactive; in assay [8] it was 55.4 µM (active); in assay [9], 62.2 µM (active) and inactive; in assay [12] it was 24.8 µM (active) and inactive.

For `OCCOCCO`, the Potency result in [1], in [2], in [3], in [4], in assay [5] and in assay [6] was “inactive” throughout. For the same compound, the Potency result in assay [7], in assay [8], in [9], in assay [10] and in assay [11] was “inactive” in each case.

Take `Nc1ncn[nH]1`: the Potency entry in assay [1], in [2], in assay [3], in assay [4], in assay [5] and in assay [6] was “inactive” throughout. The Potency result in assay [7], in [8], in assay [9], in [10], in assay [11] and in [13] was “inactive” each time.
